This passage reports AC50 and outcome results from PubChem BioAssay (EPA / NIEHS).

Where “and” joins values, the source holds several entries; their conditions need not be identical. Equal values may be shown once. Results filed as inconclusive are left out. Calls of active or inactive are those of the source. The calls were made as follows, unless noted: active = hit-call score of the fitted dose curve at least 0.9, where 1 is the maximum; inconclusive = response in the unintended direction; inactive = score below 0.9.

Read-out in assay [1]: UDP glucuronosyltransferase (UGT1A1), UGT1A1 (gene 54658)
The assay is described as follows: LTEA_HepaRG_UGT1A1: Life Technologies and Expression Analysis (LTEA) Assay for UDP glucuronosyltransferase (UGT1A1) using HepaRG (AID 2283538; active = hit-call score of the fitted dose curve at least 0.9, where 1 is the maximum; inactive = score below 0.9). The settings on record: mRNA level, 48 h; actives raise or lower the signal. The essentials: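 Differentiated human HepaRG cells in serum-free induction medium were exposed in duplicate for 48 h to eight half-log concentrations up to 100 uM in 0.5% DMSO. UGT1A1 mRNA was quantified by TaqMan qRT-PCR, normalized to ACTB, GAPDH and POLR2A, and fitted bidirectionally against DMSO.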

Read-out in assay [2]: UDP glucuronosyltransferase (UGT1A6), UGT1A6 (gene 54578)
The assay is described as follows: LTEA_HepaRG_UGT1A6: Life Technologies and Expression Analysis (LTEA) Assay for UDP glucuronosyltransferase (UGT1A6) using HepaRG (AID 2283539; active = hit-call score of the fitted dose curve at least 0.9, where 1 is the maximum; inactive = score below 0.9). The settings on record: mRNA level, 48 h; actives raise or lower the signal. The essentials: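 HepaRG, 48 h post-plating switch to serum-free induction medium; chemical 48 h, 100 uM top, half-log x8, duplicate, 0.5% DMSO. Phenobarbital 1mM induction control. UGT1A6 mRNA by TaqMan qRT-PCR; gain/loss fit vs DMSO.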

Read-out in assay [3]: X-box binding protein 1 (XBP1), XBP1 (gene 7494)
The assay is described as follows: LTEA_HepaRG_XBP1: Life Technologies and Expression Analysis (LTEA) Assay for X-box binding protein 1 (XBP1) using HepaRG (AID 2283540; active = hit-call score of the fitted dose curve at least 0.9, where 1 is the maximum; inactive = score below 0.9). The conditions noted are these: mRNA level, 48 h; actives raise or lower the signal. Summed up:
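Transcript levels of XBP1, measured by qRT-PCR and normalised to three housekeeping genes, were fitted bidirectionally relative to 0.5% DMSO controls. Human HepaRG cells received eight-point half-log dilutions from 100 uM for 48 h.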

A short description of assay [4]: LTEA_HepaRG_LDH_cytotoxicity: Cytotoxicity Assessment in the Life Technologies and Expression Analysis (LTEA) Assay (AID 2283563).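 As to AC50: LDH activity released into spent culture medium as a marker of cell death.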 Summed up:
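Cells were thawed and plated for 48 h. Medium was then replaced with serum-free induction medium. Chemicals (8 half-log points, maximum 100 uM, 0.5% DMSO) were added in duplicate for 48 h, after which spent medium was assayed for LDH.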

Assay [5] in a line: TOX21_p53_BLA_p2_viability: Viability Assessment in the Tox21 HCT-116 p53 Agonism Beta-lactamase Assay, Phase 2 (AID 2283591).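 Also: compound exposure lasted 16 h at 37 °C; actives lower the ATP signal meaning cytotoxicity.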 The essentials: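 HCT-116 p53-bla cells (4000/well) rested 5 h at 37C, then received compounds in DMSO (217-fold dilution) for 16 h at 37C, 5% CO2. After the CCF4 read, CellTiter-Glo was added; ATP luminescence was read after 30 min at room temperature.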

Assay [6] has as its target Cellular tumor antigen p53 (Homo sapiens) (UniProt P04637). The assay is described as follows: TOX21_p53_BLA_p2_ratio: Tox21 HCT-116 p53 Agonism Beta-lactamase Assay, Ratio, Phase 2 (AID 2283592). The essentials:
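HCT116 p53-bla; 4000 cells/well; 5 h pre-incubation; cpd in DMSO, 217-fold dilution; 16 h 37C/5% CO2; CCF4-AM 2 h RT; Ex 405, Em 460/530 ratio; DMSO = baseline; positive fitting direction.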

A short description of assay [7]: TOX21_p53_BLA_p3_viability: Viability Assessment in the Tox21 HCT-116 p53 Agonism Beta-lactamase Assay, Phase 3 (AID 2283593).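 Also: cells exposed to compound for 16 h before reading.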 Summed up: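 HCT-116 cells (4000/well) rested 5 h at 37C, then got DMSO compounds by pin tool (217-fold dilution) for 16 h at 37C, 5% CO2. After the bla read, CellTiter-Glo was added and luminescence read at 30 min, room temperature.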
In assay [8] the target is Cellular tumor antigen p53 (Homo sapiens) (UniProt P04637). The experiment in a line: TOX21_p53_BLA_p3_ratio: Tox21 HCT-116 p53 Agonism Beta-lactamase Assay, Ratio, Phase 3 (AID 2283596). Summed up:
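HCT116 p53-bla cells (4000/well) given compound in DMSO (217-fold dilution) after 5 h, incubated 16 h at 37C. CCF4-AM substrate 2 h at room temperature; 460/530 nm emission ratio, gain fitted against DMSO.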

Assay [9] in a line: TOX21_p53_BLA_p4_viability: Viability Assessment in the Tox21 HCT-116 p53 Agonism Beta-lactamase Assay, Phase 4 (AID 2283597).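 Also: hits lower the luminescence signal meaning cytotoxicity.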 Summed up:
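Cells plated, 5 h pre-incubation; DMSO compounds pinned (217-fold dilution); 16 h, 37C/5% CO2; CCF4-AM 2 h RT; CellTiter-Glo 30 min RT; luminescence read.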

Assay [10] concerns the target Cellular tumor antigen p53 (Homo sapiens) (UniProt P04637). The experiment in a line: TOX21_p53_BLA_p5_ratio: Tox21 HCT-116 p53 Agonism Beta-lactamase Assay, Ratio, Phase 5 (AID 2283599). Summed up:
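HCT-116 cells carrying a p53-inducible beta-lactamase reporter were seeded at 4000 cells/well and dosed after 5 h with compound in DMSO (217-fold dilution). After 16 h at 37C, CCF4-AM substrate was added for 2 h, and the 460/530 nm emission ratio was scored as gain-of-signal versus DMSO.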

Assay [11] in a line: TOX21_p53_BLA_p5_viability: Viability Assessment in the Tox21 HCT-116 p53 Agonism Beta-lactamase Assay, Phase 5 (AID 2283600). Summed up:
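4000 cells/well; 5 h pre-incubation; DMSO compounds pin-transferred, 217-fold dilution; 16 h, 37C/5% CO2; CCF4-AM 2 h RT; CellTiter-Glo 30 min RT; luminescence.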

Assay [12] can be described thus: Tanguay_ZF_120hpf_MORT_legacy: (Legacy) Oregon State University Tanguay Lab 120 Hour Post-fertilization zebrafish Assay for Mortality (AID 2283633).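 As to AC50: fitted as increase in binary mortality versus DMSO negative control.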 The essentials:
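5D WT zebrafish, chorion removed 4 hpf; 1 embryo/well from 6 hpf; static exposure to 120 hpf, 28C, dark, sealed. Final DMSO 0.64%. Readout: binary mortality, brightfield, 24 + 120 hpf; DMSO as negative control.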

Assay [13] in a line: Tanguay_ZF_120hpf_AXIS_legacy: (Legacy) Oregon State University Tanguay Lab 120 Hour Post-fertilization zebrafish Assay for Body Axis Malformation (AID 2283635).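 As to AC50: potency for an increased fraction of larvae scored with body axis malformation.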 The essentials:
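Chorion is removed with pronase at 4 hpf, then single 6 hpf embryos are dosed (final DMSO 0.64%) and held statically at 28C in sealed, foil-covered plates. At 120 hpf body axis malformation is recorded as present or absent.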

A short description of assay [14]: Tanguay_ZF_120hpf_EYE_legacy: (Legacy) Oregon State University Tanguay Lab 120 Hour Post-fertilization zebrafish Assay for Eye Malformation (AID 2283636).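 Also: binary presence or absence of eye malformation scored by brightfield in 120 hpf larvae.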 Summed up:
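Dechorionated wild-type Tropical 5D zebrafish embryos were exposed statically from 6 hpf, one per well, to 120 hpf at 28C in sealed, foil-covered plates with 0.64% DMSO. Eye malformation was scored present/absent by brightfield microscopy against DMSO controls.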

Assay [15] is described as follows: Tanguay_ZF_120hpf_JAW_legacy: (Legacy) Oregon State University Tanguay Lab 120 Hour Post-fertilization zebrafish Assay for Jaw Malformation (AID 2283638). Summed up:
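Steps: dechorionate 4 hpf embryos (pronase); plate 1/well at 6 hpf; add test chemical, 0.64% DMSO final; seal, cover, hold at 28C statically to 120 hpf; score jaw defect presence/absence microscopically. Dead embryos not scored.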

Assay [16] can be described thus: Tanguay_ZF_120hpf_OTIC_legacy: (Legacy) Oregon State University Tanguay Lab 120 Hour Post-fertilization zebrafish Assay for Otic Vesicle Malformation (AID 2283639). The essentials:
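Tropical 5D wild-type zebrafish embryos were exposed statically in sealed, foil-covered plates at 28C until 120 hpf, with 0.64% (vol/vol) DMSO final. Otic vesicle malformation was scored present/absent by brightfield microscopy, with DMSO as baseline.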

A short description of assay [17]: Tanguay_ZF_120hpf_YSE_legacy: (Legacy) Oregon State University Tanguay Lab 120 Hour Post-fertilization zebrafish Assay for Yolk Sac Edema (AID 2283634). The essentials: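 Dechorionate (pronase, 4 hpf) → place one 6 hpf embryo per well → static compound exposure, sealed and foil-covered, 28C, to 120 hpf → record yolk sac edema as present or absent. Final DMSO 0.64%.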

The nature of assay [18]: ATG_XTT_Cytotoxicity: Cytotoxicity Assessment in the Attagene TRANS-FACTORIAL HepG2 Assay (AID 2283584). Summed up:
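Cells: human HepG2, transiently transfected with MRTU reporter constructs. Exposure 24 h. Readout: XTT, cell number. Baseline/neg ctrl DMSO; loss-of-signal scored.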

Assay [19] in a line: Tanguay_ZF_120hpf_SNOU_legacy: (Legacy) Oregon State University Tanguay Lab 120 Hour Post-fertilization zebrafish Assay for Snout Malformation (AID 2283637). Summed up:
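Tropical 5D wild-type zebrafish embryos, dechorionated with pronase at 4 hpf, were exposed singly from 6 hpf to 120 hpf statically at 28C in 0.64% DMSO. Snout malformation was scored present/absent by brightfield microscopy, fitted against DMSO.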

The target in assay [20] is Cellular tumor antigen p53 (Homo sapiens) (UniProt P04637). The assay is described as follows: TOX21_p53_BLA_p4_ratio: Tox21 HCT-116 p53 Agonism Beta-lactamase Assay, Ratio, Phase 4 (AID 2283601). The essentials:
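HCT116 cells carrying an inducible beta-lactamase reporter were plated at 4000 cells/well, rested 5 h, then exposed to compounds in DMSO (217-fold dilution) for 16 h at 37C. CCF4-AM substrate was loaded 2 h at room temperature; 460/530 nm emission ratio scored gain-of-signal versus DMSO.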

Sequence of Cellular tumor antigen p53 (Homo sapiens) (P04637 whole entry, looked up): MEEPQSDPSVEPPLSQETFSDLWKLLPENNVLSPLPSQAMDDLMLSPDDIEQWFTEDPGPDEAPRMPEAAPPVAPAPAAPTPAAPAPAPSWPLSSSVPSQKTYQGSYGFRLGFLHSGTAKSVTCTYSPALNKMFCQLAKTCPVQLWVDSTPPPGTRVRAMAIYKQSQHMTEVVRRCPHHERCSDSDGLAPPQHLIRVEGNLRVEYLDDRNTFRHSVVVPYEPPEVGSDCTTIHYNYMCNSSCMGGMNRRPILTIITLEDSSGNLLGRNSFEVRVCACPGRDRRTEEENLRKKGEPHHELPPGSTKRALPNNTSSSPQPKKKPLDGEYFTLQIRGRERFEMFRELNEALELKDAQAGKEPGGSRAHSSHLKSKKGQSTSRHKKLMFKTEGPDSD

The AC50 is the concentration at which the activity in the assay is half-maximal. For `Cc1cc(C2CC2)nc(Nc2ccccc2)n1`, the AC50 was 50 µM (active) in [1], 73.7 µM (active) in assay [4], 62.2 µM (active) in assay [5] and 64.9 µM (active) in [9]. The outcome in assay [2], in assay [3], in [6], in assay [7], in assay [8] and in assay [10] was inactive. The call in [11], in assay [12], in assay [13], in assay [14], in [15] and in assay [16] was inactive.
Regarding `COc1cccc(C(=O)NN(C(=O)c2cc(C)cc(C)c2)C(C)(C)C)c1C`, the AC50 in assay [1] is 2.32 µM (active). Moreover, the outcome in [2], in assay [3], in [4], in [5], in assay [6] and in [7] was inactive. In addition, the molecule was classed as inactive in [11], in assay [12], in assay [17], in assay [13], in [14] and in assay [15]. Further, in [16], the call was inactive.
In the case of `CCC(CC)Nc1c([N+](=O)[O-])cc(C)c(C)c1[N+](=O)[O-]`, in assay [1], the AC50 is 28.2 µM (active). Besides, the molecule was called inactive in assay [2], in assay [4], in [18], in assay [5], in assay [6] and in assay [7]. In addition, the result in assay [8], in assay [9], in assay [10], in assay [11], in [12] and in assay [17] was inactive. For the same molecule, the molecule was classed as inactive in assay [13], in assay [14], in [15] and in assay [16].
As to `N#CSCSC#N`, the result in assay [1], in [2], in assay [3], in assay [17], in assay [13] and in assay [14] was inactive. Moreover, the call in [19] and in assay [16] was inactive. Besides, the AC50 is 75.7 µM (active) in assay [4]; 54.8 µM (active) and 70.4 µM (active) in assay [5]; 19 µM (active) and 15.5 µM (active) in [6]; 60.7 µM (active) and 78.2 µM (active) in assay [7]; 14.9 µM (active) and 8.68 µM (active) in assay [8]; 51.1 µM (active) and 61.9 µM (active) in [9]. Besides, the AC50 in [10] was 18.8 µM (active) and 15.9 µM (active); in assay [11] it was 66.3 µM (active) and 68.4 µM (active); in assay [12], 34.6 µM (active).
Turning to `CCOP(=S)(OCC)Oc1ccc2c(C)c(Cl)c(=O)oc2c1`, the AC50 in [1] is 3.4 µM (active). Moreover, the outcome in [2], in [4], in assay [18], in assay [5], in assay [6] and in [7] was inactive. For the same molecule, the outcome in [8], in assay [9], in [10], in assay [11], in assay [12] and in assay [17] was inactive. The outcome in assay [13], in assay [14] and in [15] was inactive.
For `CCOC(=O)CC(SP(=O)(OC)OC)C(=O)OCC` (centres undefined), the call in [1], in assay [2], in [4], in assay [5], in [6] and in assay [7] was inactive. Moreover, the result in [8], in [9], in [10], in [11], in assay [12] and in assay [17] was inactive. Besides, the call in assay [15] and in assay [16] was inactive. Besides, the values for the AC50 in [13] and in [14] were 16.5 µM (active) and 12.1 µM (active), respectively.
As to `CN(C)NC(=O)CCC(=O)O`, the result in [1], in assay [2], in assay [4], in assay [5], in assay [6] and in [7] was inactive. For the same molecule, the outcome in [8], in [9], in assay [10], in assay [11], in assay [20] and in [12] was inactive. Besides, the molecule was classed as inactive in assay [17], in [13], in assay [14], in assay [19], in assay [15] and in [16].
